{"source": "paper PMC9911399", "about": "“Two distinct binding modes provide the RNA-binding protein RbFox with extraordinary sequence specificity”", "binders": {"B1": {"name": "GAAUACU (DNA:RNA)", "RNA": "GGGAGACCGGAAUUCAGAUUGUCCGAAUACUUUAAAUCCCGUCGUAGCCACCA", "DNA 1": "CAATCTGAATTCCGGTCTCCC", "DNA 2": "TGGTGGCTACGACGGGATT"}, "B2": {"name": "CCUCACA (DNA:RNA)", "RNA": "B1 RNA with G25C, A26C, A27U, U28C, U31A", "DNA 1": "CAATCTGAATTCCGGTCTCCC", "DNA 2": "TGGTGGCTACGACGGGATT"}, "B3": {"name": "GUCUUGC (DNA:RNA)", "RNA": "B1 RNA with A26U, A27C, A29U, C30G, U31C", "DNA 1": "CAATCTGAATTCCGGTCTCCC", "DNA 2": "TGGTGGCTACGACGGGATT"}, "B4": {"name": "GGCUUGC (DNA:RNA)", "RNA": "B1 RNA with A26G, A27C, A29U, C30G, U31C", "DNA 1": "CAATCTGAATTCCGGTCTCCC", "DNA 2": "TGGTGGCTACGACGGGATT"}, "B5": {"name": "GCUUGUC (DNA:RNA)", "RNA": "B1 RNA with A26C, A27U, A29G, C30U, U31C", "DNA 1": "CAATCTGAATTCCGGTCTCCC", "DNA 2": "TGGTGGCTACGACGGGATT"}, "B6": {"name": "GGAUUGA (DNA:RNA)", "RNA": "B1 RNA with A26G, A29U, C30G, U31A", "DNA 1": "CAATCTGAATTCCGGTCTCCC", "DNA 2": "TGGTGGCTACGACGGGATT"}, "B7": {"name": "GUCUUAA (DNA:RNA)", "RNA": "B1 RNA with A26U, A27C, A29U, C30A, U31A", "DNA 1": "CAATCTGAATTCCGGTCTCCC", "DNA 2": "TGGTGGCTACGACGGGATT"}, "B8": {"name": "GUCUUGU (DNA:RNA)", "RNA": "B1 RNA with A26U, A27C, A29U, C30G", "DNA 1": "CAATCTGAATTCCGGTCTCCC", "DNA 2": "TGGTGGCTACGACGGGATT"}, "B9": {"name": "GUCUUGA (DNA:RNA)", "RNA": "B1 RNA with A26U, A27C, A29U, C30G, U31A", "DNA 1": "CAATCTGAATTCCGGTCTCCC", "DNA 2": "TGGTGGCTACGACGGGATT"}, "B10": {"name": "GUUUGUC (DNA:RNA)", "RNA": "B1 RNA with A26U, A27U, A29G, C30U, U31C", "DNA 1": "CAATCTGAATTCCGGTCTCCC", "DNA 2": "TGGTGGCTACGACGGGATT"}, "B11": {"name": "GUCGUCU (DNA:RNA)", "RNA": "B1 RNA with A26U, A27C, U28G, A29U", "DNA 1": "CAATCTGAATTCCGGTCTCCC", "DNA 2": "TGGTGGCTACGACGGGATT"}, "B12": {"name": "UCGUGCG (DNA:RNA)", "RNA": "B1 RNA with G25U, A26C, A27G, A29G, U31G", "DNA 1": "CAATCTGAATTCCGGTCTCCC", "DNA 2": "TGGTGGCTACGACGGGATT"}, "B13": {"name": "UCGCCAG (DNA:RNA)", "RNA": "GGGAGACCGGAAUUCAGAUUGUCCUCGCCAGUUAAAUCCCGUCGUAGCCACCA", "DNA 1": "CAATCTGAATTCCGGTCTCCC", "DNA 2": "TGGTGGCTACGACGGGATT"}, "B14": {"name": "ACGUCCU (DNA:RNA)", "RNA": "B1 RNA with G25A, A26C, A27G, A29C", "DNA 1": "CAATCTGAATTCCGGTCTCCC", "DNA 2": "TGGTGGCTACGACGGGATT"}, "B15": {"name": "AACCAGA (DNA:RNA)", "RNA": "B1 RNA with G25A, A27C, U28C, C30G, U31A", "DNA 1": "CAATCTGAATTCCGGTCTCCC", "DNA 2": "TGGTGGCTACGACGGGATT"}, "B16": {"name": "CAAACUC (DNA:RNA)", "RNA": "B1 RNA with G25C, U28A, A29C, C30U, U31C", "DNA 1": "CAATCTGAATTCCGGTCTCCC", "DNA 2": "TGGTGGCTACGACGGGATT"}, "B17": {"name": "AGAAGAU (DNA:RNA)", "RNA": "B1 RNA with G25A, A26G, U28A, A29G, C30A", "DNA 1": "CAATCTGAATTCCGGTCTCCC", "DNA 2": "TGGTGGCTACGACGGGATT"}, "B18": {"name": "UCCCCGG (DNA:RNA)", "RNA": "B13 RNA with G27C, A30G", "DNA 1": "CAATCTGAATTCCGGTCTCCC", "DNA 2": "TGGTGGCTACGACGGGATT"}, "B19": {"name": "AAAAAGC (DNA:RNA)", "RNA": "B1 RNA with G25A, U28A, C30G, U31C", "DNA 1": "CAATCTGAATTCCGGTCTCCC", "DNA 2": "TGGTGGCTACGACGGGATT"}, "B20": {"name": "AAAUUGC (DNA:RNA)", "RNA": "B1 RNA with G25A, A29U, C30G, U31C", "DNA 1": "CAATCTGAATTCCGGTCTCCC", "DNA 2": "TGGTGGCTACGACGGGATT"}}, "note": "Numbering of substitutions follows the chain as printed; changes in the protein carry UniProt numbers. Whole data set: some 16,000 sequences, median “ka relative to ugcaugu” near 0.096, cut for the highest 2% near 0.35. What follows is part of a selection rich in the highest values, with near analogues and random picks from the rest.", "data": [{"target": "T1, RBFOX1 RRM RbFoxmut (Fox-RRM*) (Homo sapiens, UniProt Q9NWB1 109-208, R118D;E147R;N151S;E152T)", "T1 sequence": "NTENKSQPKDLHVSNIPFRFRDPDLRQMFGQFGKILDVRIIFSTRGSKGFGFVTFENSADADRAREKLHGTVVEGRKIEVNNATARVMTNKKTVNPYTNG", "test": "EMSA; HiTS-Eq, 1 nM pool, 10 min; buffer printed only for the single-RNA assays: 10 mM Tris pH 7.5, 150 mM NaCl, 3.4 mM EDTA, 0.001% NP-40, 30 C", "details": "tags: His6 N-terminal (pET28a); label: 5' 32P", "method_in_brief": "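Purified RbFox RRM (wild type or mutant) was equilibrated for 10 min in 50 µL with 1 nM of a 5′-radiolabelled pool of RNA with 7 randomized nucleotides, its flanks annealed to DNA oligonucleotides, across increasing protein concentrations. Free RNA was separated by 8% native PAGE, excised, reverse-transcribed, PCR-barcoded and sequenced on an Illumina HiSeq 2500. Relative association constants came from read-count changes of each variant against the control reaction, normalised to the cognate motif.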", "values": [{"binder": "B1", "binding signal": "0.0832 KA relative to UGCAUGU"}, {"binder": "B2", "binding signal": "0.108 KA relative to UGCAUGU"}, {"binder": "B3", "binding signal": "0.502 KA relative to UGCAUGU"}, {"binder": "B4", "binding signal": "0.199 KA relative to UGCAUGU"}, {"binder": "B5", "binding signal": "0.248 KA relative to UGCAUGU"}, {"binder": "B6", "binding signal": "0.278 KA relative to UGCAUGU"}, {"binder": "B7", "binding signal": "0.0967 KA relative to UGCAUGU"}, {"binder": "B8", "binding signal": "0.639 KA relative to UGCAUGU"}, {"binder": "B9", "binding signal": "0.407 KA relative to UGCAUGU"}, {"binder": "B10", "binding signal": "0.305 KA relative to UGCAUGU"}, {"binder": "B11", "binding signal": "0.0809 KA relative to UGCAUGU"}, {"binder": "B12", "binding signal": "0.147 KA relative to UGCAUGU"}, {"binder": "B13", "binding signal": "0.0961 KA relative to UGCAUGU"}, {"binder": "B14", "binding signal": "0.0891 KA relative to UGCAUGU"}, {"binder": "B15", "binding signal": "0.107 KA relative to UGCAUGU"}, {"binder": "B16", "binding signal": "0.0603 KA relative to UGCAUGU"}, {"binder": "B17", "binding signal": "0.0749 KA relative to UGCAUGU"}, {"binder": "B18", "binding signal": "0.0768 KA relative to UGCAUGU"}, {"binder": "B19", "binding signal": "0.0699 KA relative to UGCAUGU"}, {"binder": "B20", "binding signal": "0.0959 KA relative to UGCAUGU"}]}]}
